Experimental data taken from ChEMBL document CHEMBL3988442, “University of Dundee, Small-Polar-MMV Screening Library” (2021).
Out of some 48,000 compounds screened, about 13,000 (27%) showed an effect of 50% or more. The list shows a part of the results.

tested on: Wolbachia pipientis; test: Anti-Wolbachia Cell-Based Screen; format: functional; set-up: scale not given: in the data most compounds retested in dose-response had high values; conditions: 5 µM

Row | SMILES | Percent Effect [%]
1 | Cc1ccc(F)c(S(=O)(=O)NCc2cccc(CS(C)(=O)=O)c2)c1 | -5.265
2 | O=C(CCn1cncn1)NC1CCc2nccn2C1 (stereo unspecified) | 104.2
3 | CCc1cc(NCCNC(C)=O)nc(N2CCOCC2)n1 | -17.29
4 | COCCN(Cc1ccoc1)C(=O)c1ccccn1 | 112.1
5 | Cc1ncsc1C(=O)N1CCC(O)(Cn2c(C)cc3ccncc32)CC1 | 102
6 | c1cc(-c2nnc3sc(CCN4CCCC4)nn23)ccn1 | 107.3
7 | O=C(CCO)N1CC2(CCN(c3ccccc3)C2)C1 | 3.033
8 | Cc1cc(CN2CCN(C(=O)c3sccc3C3CC3)CC2)no1 | 143.4
9 | CS(=O)(=O)NCC(=O)NC1CCc2nccn2C1 (stereo unspecified) | 17.97
10 | CCOCC(O)CN1CCN(C(=O)c2ccncc2)CC1 (stereo unspecified) | 2.226
11 | Cc1cccc2[nH]c(C3CCCN(Cc4ccccc4C(=O)O)C3)nc12 (stereo unspecified) | 94.13
12 | CN1CCOCC12CCN(C(=O)C1CCC1)CC2.O=C(O)C(F)(F)F | 137.1
13 | CCCNC(=O)Cn1nc(C(C)C)c2cnn(C(C)(C)C)c2c1=O | 13.78
14 | Cc1nccn1C1CCCN(C(=O)Cn2ccc(=O)n(C)c2=O)C1 (stereo unspecified) | -5.053
15 | CN(Cc1ccccc1)CC1(O)CCCN(CC(C)(C)C)C1=O (stereo unspecified) | 2.381
16 | CCCc1ccc(C(=O)N2CCc3c(nc(C)nc3N(C)C)C2)cc1 | 96.2
17 | CCOc1ccc(Cl)c(C(=O)N2CCCN(CC(N)=O)CC2)n1 | 93.33
18 | Cc1nc(CN2CCC23CCN(Cc2ccco2)CC3)cs1 | 101.3
19 | Cc1nn(CC(=O)O)c(C)c1NS(=O)(=O)c1cc2ccccc2s1 | 90.4
20 | C=C(C)COCCNC(=O)N1CCc2c(cccc2OC)C1 | -14.6
21 | CCOC(=O)CNC(=O)N1CCOC(Cc2ccc(OC)cc2)C1 (stereo unspecified) | -5.818
22 | Cn1cc(C[C@H]2[C@H](O)CCN2C(=O)C2CCOCC2)cn1 | -4.576

Row | SMILES | Percent Effect [%]
23 | CCC(O)CN1CCN(C(=O)c2ccc(Cn3cccc3)cc2)CC1 (stereo unspecified) | 90.26
24 | CC(C)[C@]1(O)CN(C(=O)CNC(N)=O)C[C@H]1C | 90.92
25 | Cc1cccc(OCCNC(=O)C(C)S(=O)(=O)c2ccccn2)c1 (stereo unspecified) | 5.338
26 | CNC(=O)C1Cn2ccnc2C2(CCN(C(=O)c3ccoc3C)CC2)O1.O=C(O)C(F)(F)F (stereo unspecified) | 5.988
27 | Cc1ccc(C(=O)N2CCSCC2)cc1NC(=O)Cn1cncn1 | -1.948
28 | CC1CN(C(=O)c2cc(=O)[nH]c3ccc(F)cc23)CCO1 (stereo unspecified) | 4.129
29 | O=C1CN(Cc2nnc(-c3ccccc3Br)o2)CCN1 | -2.201
30 | Cc1cccc(Cn2cc(C)c(N)n2)c1 | 142
31 | Cn1ccnc1-c1ccc(NCCC2COc3ccccc3O2)nn1 (stereo unspecified) | 7.675
32 | CC(Sc1nnnn1C1CCOCC1)C(F)(F)F (stereo unspecified) | 4.015
33 | CNC(=O)C(C)(C)N(C)C(=O)c1cc(COc2ccccc2OC)[nH]n1 | -2.904
34 | COCCc1noc(CNC(C)(CO)C2CCCCC2)n1 (stereo unspecified) | 130.3
35 | CC(OCC1CC1)C(=O)N1CCCN(c2cccnn2)CC1 (stereo unspecified) | -4.711
36 | Cc1ccc(CNC(c2ccc(F)cc2)c2nccn2C)o1 (stereo unspecified) | 6.945
37 | CCc1ccccc1NC(=O)C1CN(C(C)=O)C1 | 6.296
38 | NC(=O)C1CN(C(=O)C2(c3ccc(F)cc3F)CCCC2)CCO1 (stereo unspecified) | -8.523
39 | CN(C)C(CNC(=O)N(Cc1ccco1)C1CC1)c1cccs1 (stereo unspecified) | 11.82
40 | Cc1noc(CCCC(=O)N2CCN(C)CC2c2ccccc2)n1 (stereo unspecified) | 7.741
41 | CC1CN(C(=O)NCCCn2cncn2)CCO1 (stereo unspecified) | -6.452
42 | COc1ccc2[nH]c(C(=O)NCC3(N)CCCC3)cc2c1 | 112.8
43 | Cc1ccc(C2CSCCN2C(=O)c2ccc(C(N)=O)cc2)o1 (stereo unspecified) | -7.519
44 | CNC(=O)c1cc2c(nc1NCC(C)C)CCN(CCOC)CC2.O=C(O)C(F)(F)F.O=C(O)C(F)(F)F | 1.626

Row | SMILES | Percent Effect [%]
45 | COC(=O)[C@H]1CN(C(C)=O)CCN1C(C)=O | -4.652
46 | CCNC(=O)CNC(=O)Nc1cccc(Cl)c1SC(F)F | -15.46
47 | CS(=O)(=O)Nc1cccc(CNC(=O)CCc2ccsc2)c1 | -4.988
48 | Cc1noc(C)c1CN1CCC2(CC1)CCN(C(=O)c1cscn1)C2.O=C(O)C(F)(F)F | -11.08
49 | COc1cccc(C(O)CNC(=O)CC2CCCCC2)c1 (stereo unspecified) | 1.218
50 | c1ccc(C2(NCC3CNc4ccnn4C3)CCC2)cc1 (stereo unspecified) | 81.61
51 | CN(C)CCOc1ccc(CNC(=O)c2cccc3[nH]ncc23)cc1 | -2.455
52 | COCCCC1CCCCN1Cc1cnn(C)c1C1CC1 (stereo unspecified) | 18.85
53 | Cc1cc(F)cc(S(=O)(=O)Nc2noc(C)n2)c1 | -6.165
54 | CN(CC1CCOC1)S(=O)(=O)c1cccc(C(=O)N2CCOCC2)c1 (stereo unspecified) | 110.2
55 | O=C(O)C(F)(F)F.O=S(=O)(c1ccccc1)N1CCC2(CCCN2Cc2cccc(Cl)c2)C1 (stereo unspecified) | -34.27
56 | COc1ccnc(CNc2nc(C)nc(C)c2C)c1 | -1.425
57 | CC(C)(C)c1cn2nc(N3CCOC(Cn4cncn4)C3)sc2n1 (stereo unspecified) | 9.569
58 | CC1c2ncc(Cn3cncn3)n2CCN1C(=O)C1CCOCC1 (stereo unspecified) | -2.006
59 | O=C(Cn1nc2c(cc1=O)CSCC2)NC(Cc1ccccc1)C(=O)O (stereo unspecified) | 28.51
60 | CCOC(=O)CN1CCC(C(=O)c2cc(F)ccc2F)CC1 | -15.3
61 | CNC(=O)CN1CCOC(c2ccccc2C(F)(F)F)C1 (stereo unspecified) | -19.7
62 | COCCCN1CCN(C(=O)C(c2cccc(F)c2)N(C)C)CC1 (stereo unspecified) | -8.976
63 | O=C(c1cccnc1OCC(F)(F)F)N1CCCn2ncnc21 | -8.478
64 | CN1C[C@@H](F)[C@@H](OCc2nc3ccccc3n2C)C1 | 6.816
65 | CNc1cncc(C2CCCN2C(=O)c2ccc3oc(=O)n(C)c3c2)n1 (stereo unspecified) | -20.51
66 | Cn1c(CN2CCCCC2)nnc1C1CCN(c2nccc(N)n2)CC1 | -10.02
